These results are taken from PubChem BioAssay AID743130 (Broad Institute, 2013).

Values without a mark were called inactive.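 The calls were made as follows: active = fitted curve rises past 20% activation at a concentration no higher than the top valid tested dose; inactive = activity opposite to the expected signal increase, and the rest.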

A short description of this test: Rlm1 cell wall stress reporter activators, dose response, S. cerevisiae reporter strain, C. neoformans project, dry powder (AID 743130). Conditions: S. cerevisiae Rlm1-lacZ reporter, luminescence, 4 h, active compounds read high.

For `Cc1ccc(OCCn2c(=S)[nH]c3ccccc32)c(C(C)C)c1`, the maximal activation was 2.35% (at 0.135 µM) and 3.69% (at 0.26 µM).
